Assay [1] deals with Plasmodium falciparum Sir2 (PF13_0152, Sir2A). Nature of the assay: pfSir2 binders on small-molecule microarrays, primary screen, biochemical, small-molecule microarray, 635 nm fluorescence (AID 1098).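 Further: score merges spot fluorescence intensity with its signal-to-noise ratio.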 The settings on record: small-molecule microarray binding, fluorescence 635 nm; higher = more signal.
Assay [2] in a line: small-molecule microarray binders of probe aDKK1, primary screen, biochemical, biotinylated probe, 635/667 nm fluorescence (AID 1099).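 Further: score merges 667nm spot fluorescence with signal to noise across triplicate slides; reference of the scale not given here.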 The following applies: higher = more signal.
Assay [3] is described as follows: small-molecule microarray binders of probe aCHRDL2, primary screen, biochemical, biotinylated probe, 635/667 nm fluorescence (AID 1100). The following applies: higher = more signal.
The nature of assay [4]: splicing luciferase reporter signal modulators, primary screen, spliceosome inhibition project, cell-based, HEK293, splice +/- reporter (AID 1101).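 Further: HEK293 cells carrying a splicing-competent luciferase reporter gene; test concentration not given here.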 The settings on record: luminescence, 24 h, higher = more signal, called active from +8 up or from −8 down. On the technique in general: Reporter assays use an easily measured gene product as a stand-in for the process of interest.

Assay [5] deals with Fibroblast growth factor 10 (Homo sapiens) (UniProt O15520). Description: FGF10 binders on small-molecule microarrays, primary screen, biochemical, small-molecule microarray, 635 nm fluorescence (AID 1102). The following applies: FGF10 binding, fluorescence 635 nm, higher = more signal.
The test system of assay [6] is glycogen synthase kinase-3 (GSK3A per assay name; protocol says GSK3B). Nature of the assay: GSK3 binders on small-molecule microarrays, primary screen, biochemical, small-molecule microarray, 635 nm fluorescence, GSK3A (AID 1103). Further: the record names both GSK3A and GSK3B. The settings on record: small-molecule microarray binding, fluorescence 635 nm; higher = more signal.
The target in assay [7] is Epidermal growth factor receptor (Homo sapiens) (UniProt P00533). Description: EGFR binders on small-molecule microarrays, primary screen, biochemical, small-molecule microarray, 635 nm fluorescence (AID 1104).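 Further: score merges 667 nm emission intensity with spot signal to noise over triplicate slides.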 The following applies: EGFR binding, higher = more signal.
Assay [8] deals with Follistatin-related protein 3 (Homo sapiens) (UniProt O95633). Nature of the assay: FSTL3 binders on small-molecule microarrays, primary screen, biochemical, small-molecule microarray, 635 nm fluorescence (AID 1105).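 Further: score merges emission near 667 nm and signal to noise per printed spot across three slides.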 The settings on record: FSTL3 binding, higher = more signal.
Assay [9] concerns the target Dickkopf-related protein 1 (Homo sapiens) (UniProt O94907). Nature of the assay: DKK1 binders on small-molecule microarrays, primary screen, biochemical, small-molecule microarray, 635 nm fluorescence scan (AID 1106).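 Further: score merges emission near 667 nm with signal to noise over three replicate slides.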 The following applies: DKK1 binding, higher = more signal.
Assay [10] concerns Inhibin beta A chain (activin A). Description: INHBA (activin A) binders on microarrays, primary screen, biochemical, small-molecule microarray, 635 nm fluorescence scan (AID 1107).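 Further: mouse activin A protein probed at 4.33 µg/mL on printed slides; score merges bound-protein fluorescence near 667 nm with spot signal-to-noise.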 The settings on record: small-molecule microarray binding, higher = more signal.

Each structure is given as a SMILES string. The source made the active and inactive calls.

Chain of Fibroblast growth factor 10 (Homo sapiens) (O15520 whole entry, looked up): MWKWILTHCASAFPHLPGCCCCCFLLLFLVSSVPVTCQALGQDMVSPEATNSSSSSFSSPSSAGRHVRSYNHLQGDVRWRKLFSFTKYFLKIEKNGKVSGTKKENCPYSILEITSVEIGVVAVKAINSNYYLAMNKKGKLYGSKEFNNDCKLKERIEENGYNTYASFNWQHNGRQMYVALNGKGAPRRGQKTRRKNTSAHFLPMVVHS
Chain of Dickkopf-related protein 1 (Homo sapiens) (O94907 whole entry, looked up): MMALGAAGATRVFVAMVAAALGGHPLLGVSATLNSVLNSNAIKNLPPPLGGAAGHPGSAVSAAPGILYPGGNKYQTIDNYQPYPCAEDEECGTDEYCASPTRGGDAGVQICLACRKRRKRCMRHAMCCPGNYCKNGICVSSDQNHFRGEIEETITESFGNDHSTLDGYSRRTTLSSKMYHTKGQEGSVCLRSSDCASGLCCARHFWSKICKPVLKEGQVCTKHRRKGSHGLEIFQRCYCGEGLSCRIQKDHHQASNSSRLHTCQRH
Chain of Follistatin-related protein 3 (Homo sapiens) (O95633 whole entry, looked up): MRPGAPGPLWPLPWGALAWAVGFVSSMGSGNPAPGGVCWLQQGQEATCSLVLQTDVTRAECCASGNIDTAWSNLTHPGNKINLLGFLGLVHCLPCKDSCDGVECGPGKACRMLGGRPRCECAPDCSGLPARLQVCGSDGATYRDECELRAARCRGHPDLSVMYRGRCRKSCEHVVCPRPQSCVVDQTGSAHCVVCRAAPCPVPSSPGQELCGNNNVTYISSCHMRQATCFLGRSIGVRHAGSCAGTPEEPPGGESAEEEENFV
Chain of Epidermal growth factor receptor (Homo sapiens) (P00533 whole entry, looked up): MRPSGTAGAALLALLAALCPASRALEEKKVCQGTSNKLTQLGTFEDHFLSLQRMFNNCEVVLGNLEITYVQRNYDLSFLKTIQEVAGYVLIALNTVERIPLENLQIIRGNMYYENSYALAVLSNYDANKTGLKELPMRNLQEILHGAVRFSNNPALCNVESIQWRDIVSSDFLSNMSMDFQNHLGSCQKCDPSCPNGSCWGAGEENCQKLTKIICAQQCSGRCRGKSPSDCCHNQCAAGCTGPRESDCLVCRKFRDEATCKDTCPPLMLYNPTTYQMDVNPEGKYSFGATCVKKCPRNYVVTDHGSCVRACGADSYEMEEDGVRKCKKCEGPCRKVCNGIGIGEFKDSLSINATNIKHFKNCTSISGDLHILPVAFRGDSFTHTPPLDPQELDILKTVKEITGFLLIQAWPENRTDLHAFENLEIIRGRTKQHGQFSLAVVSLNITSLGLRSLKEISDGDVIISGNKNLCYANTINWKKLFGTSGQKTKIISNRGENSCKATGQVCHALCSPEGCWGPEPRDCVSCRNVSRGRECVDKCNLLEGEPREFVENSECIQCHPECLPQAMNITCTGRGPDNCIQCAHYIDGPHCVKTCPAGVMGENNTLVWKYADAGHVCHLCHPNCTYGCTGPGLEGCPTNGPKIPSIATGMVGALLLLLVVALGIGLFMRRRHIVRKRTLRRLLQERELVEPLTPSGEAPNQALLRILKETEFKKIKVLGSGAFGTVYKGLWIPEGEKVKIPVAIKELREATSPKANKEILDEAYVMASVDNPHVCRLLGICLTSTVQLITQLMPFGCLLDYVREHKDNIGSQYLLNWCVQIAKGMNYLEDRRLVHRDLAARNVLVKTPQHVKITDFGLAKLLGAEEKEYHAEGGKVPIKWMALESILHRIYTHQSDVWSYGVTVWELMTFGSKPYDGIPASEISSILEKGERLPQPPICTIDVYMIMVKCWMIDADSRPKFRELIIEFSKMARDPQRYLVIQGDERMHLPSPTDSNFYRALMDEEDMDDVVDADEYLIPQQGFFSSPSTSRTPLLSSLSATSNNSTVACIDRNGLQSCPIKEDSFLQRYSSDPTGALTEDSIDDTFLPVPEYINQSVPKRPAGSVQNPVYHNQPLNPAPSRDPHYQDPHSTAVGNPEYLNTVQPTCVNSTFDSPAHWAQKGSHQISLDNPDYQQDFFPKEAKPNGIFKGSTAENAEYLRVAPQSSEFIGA

Turning to `COc1ccc(C(O)C2C=CC3C(=O)NC(=O)C3N2Nc2ccc(Cl)cc2Cl)c2ccccc12` (stereo not given), the composite z-score is 0.828 in assay [1]; 0.913 in assay [2]; 1.15 in [3]; 0.0892 in assay [5]; 0.15 in [6]; -0.582 in [7]. The results for the composite z-score in assay [8], in assay [9] and in assay [10] were 0.483, -0.284 and 1.14, respectively. Further, in [4], the z-score was -0.744 (inactive).
In the case of `O=C(NCCN1CCOCC1)[C@@H]1c2ccccc2C(=O)N(Cc2ccc(OC(F)(F)F)cc2)[C@H]1c1ccc(CO)cc1`, the composite z-score in assay [1] is -0.0284; in assay [2], 0.0779; in [3] it was 1.18; in [5], -0.738; in assay [6], 0.0049; in [7], -0.611. For the same molecule, the values for the composite z-score in [8], in [9] and in assay [10] were 0.417, -1.14 and -0.252, respectively. Further, the z-score in assay [4] is 0.709 (inactive).
As to `C=C(COC)/C(=C/C[C@H](OC(C)=O)c1ccccc1OCCO)c1cc(C(=O)OC)ccc1OC`, the composite z-score in assay [1] is 0.989; in [2] it was -0.103; in assay [3], -0.0952; in assay [5], 1.05; in assay [6], 0.196; in [7] it was -0.607. In addition, the figures for the composite z-score in [8], in assay [9] and in assay [10] were 0.186, 0.189 and 0.289, respectively. In assay [4], the z-score was -0.907 (inactive).
Take `COc1ccc([Si](C)(C)[C@@H]2[C@@H](CC(=O)N(CCO)Cc3ccccc3)O[C@]3(C(=O)N(Cc4ccc(I)cc4)c4ccccc43)[C@H]2C)cc1`: the composite z-score was determined as 0.625 in [1]; 0.346 in assay [2]; 0.351 in [3]; 1.1 in assay [5]; 0.301 in assay [6]; 1.03 in [7]. Besides, the values for the composite z-score in assay [8], in [9] and in assay [10] were 1.37, 1.2 and 1.58, respectively. In assay [4], the z-score is -2.35 (inactive).
With `COc1cc(CO)cc(I)c1O[C@H]1C=C(C(=O)NCCO)C[C@@H](NC2CCCCCC2)[C@@H]1O`, the composite z-score was 0.515 in assay [1]; -0.168 in assay [2]; -0.675 in assay [3]; 1.38 in assay [5]; 1.16 in assay [6]; 0.44 in [7]. The composite z-score was 1.29 in assay [8], 0.772 in [9] and 0.0403 in assay [10]. In assay [4], the z-score was -0.51 (inactive).
Regarding `CC(C)c1nc2cc(Br)ccc2c(=O)o1`, the composite z-score is 0.338 in [1]; 0.444 in assay [2]; -0.123 in assay [3]; 0.755 in assay [5]; 1.02 in [6]; 0.397 in assay [7]. In addition, the composite z-score was 0.523 in assay [8], 0.359 in assay [9] and -0.585 in assay [10]. The z-score in assay [4] was 1.44 (inactive).
For the molecule `CC(C)C(O)C1C=CC2C(=O)NC(=O)C2N1Nc1ccccn1` (stereo not given), the composite z-score in assay [1] was 1.09; in [2], 0.886; in [3], 0.542; in assay [5] it was 0.109; in assay [6] it was 0.352; in [7], -0.216. For the same molecule, the composite z-score in [8] was 0.401; in assay [9], -0.0362; in assay [10] it was 1.4. Moreover, in assay [4], the z-score was 1.02 (inactive).
On to `CN(C)c1ccc(C(O)C2C=CC3C(=O)N(Cc4ccccc4)C(=O)C3N2n2cnnc2)cc1` (stereo not given), for which the composite z-score was 0.491 in [1]; -0.393 in assay [2]; 0.562 in [3]; 0.13 in assay [5]; -0.56 in [6]; 0.268 in [7]. The composite z-score was -0.0523 in assay [8], 0.114 in [9] and 1.28 in assay [10]. In addition, in assay [4], the z-score is -0.394 (inactive).
Take `COC(=O)C1(Cc2ccccc2)C=C2C(=C(C)C(=O)C2C)CN1` (stereo not given): the composite z-score is 1.66 in assay [1]; 1.21 in assay [2]; 1.22 in [3]; 0.231 in assay [5]; -0.333 in assay [6]; -0.362 in assay [7]. Moreover, the composite z-score was 0.513 in assay [8], -0.424 in assay [9] and 1.43 in assay [10]. The z-score in assay [4] is 1.44 (inactive).
Take `COC(=O)C(CC#Cc1ccc2c(c1)[C@]1(C(=O)N2)[C@H](c2ccccc2OCCO)N2[C@H](c3ccccc3)[C@H](c3ccccc3)OC(=O)[C@H]2[C@@H]1C(=O)N1CCc2cc(OC)c(OC)cc2C1)C(=O)OC`: the composite z-score in [1] was 1.56; in [2], 0.0978; in assay [3], 0.048; in [5] it was 0.71; in [6], 1.3; in [7] it was 1.02. The results for the composite z-score in [8], in [9] and in assay [10] were 1.26, 0.882 and 0.279, respectively. The z-score in assay [4] was -0.795 (inactive).
For `COc1ccc(C(=O)Nc2cccc(CN3C(=O)[C@]4(O[C@H](CC(=O)N5Cc6ccccc6C[C@H]5CO)[C@@H]([Si](C)(C)c5ccc(OC)cc5)[C@@H]4C)c4ccccc43)c2)cc1`, the composite z-score in assay [1] is 0.895; in assay [2], -0.245; in assay [3] it was -0.362; in [5] it was 0.946; in assay [6] it was 0.955; in [7] it was 1.24. Besides, the composite z-score in assay [8] amounted to 1.42; in assay [9], 1.34; in assay [10] it was 1.21. Besides, the z-score in assay [4] was -0.865 (inactive).
As for `C=CCOC(=O)[C@@H]1[C@H]2C(=O)O[C@H](c3ccccc3)[C@H](c3ccccc3)N2[C@H](c2ccc(OCCOC(=O)[C@H]3C[C@H]4C(=O)NCC(=O)N4[C@H]3c3cccc(OCCO)c3)cc2)[C@@]12C(=O)Nc1ccc(I)cc12`, the composite z-score in assay [1] is 1.53; in [2], 0.512; in assay [3], 0.494; in [5] it was 0.742; in assay [6], 1.36; in assay [7], 0.725. Also, the results for the composite z-score in assay [8], in [9] and in assay [10] were 1.23, 1.11 and 0.118, respectively. Moreover, in assay [4], the z-score is 0.789 (inactive).
`O=C(O)[C@H](Cc1ccccc1)n1cc(C2(O)CCCCC2)nn1`: the composite z-score in [1] is -0.0685; in assay [2], -0.201; in [3], -0.518; in assay [5] it was 0.193; in assay [6], 0.938; in [7] it was 0.213. Moreover, the values for the composite z-score in [8], in [9] and in assay [10] were 0.343, 0.196 and -0.0247, respectively. In addition, the z-score in assay [4] was -0.358 (inactive).
Regarding `O=C(NC1CC1)[C@@H]1c2ccccc2C(=O)N(CC23CC4CC(CC(C4)C2)C3)[C@H]1c1ccc(CO)cc1`, the composite z-score in [1] is 0.728; in assay [2], -0.226; in assay [3], -0.0162; in assay [5], 1.41; in [6] it was 1.32; in assay [7], 1.03. Also, the composite z-score in assay [8] was found to be 1.43; in [9], 1.28; in [10], 0.372. Also, in [4], the z-score is -0.724 (inactive).
As to `CC(C)C(=C=CC[C@H](O)c1ccccc1OCCO)C[C@H](O)c1cc(Cl)cc(Cl)c1O`, the composite z-score is 1.25 in assay [1]; -0.0965 in [2]; -0.13 in [3]; 1.11 in assay [5]; 0.579 in assay [6]; -0.172 in assay [7]. Besides, the figures for the composite z-score in assay [8], in assay [9] and in [10] were 0.588, -0.0053 and 0.149, respectively. For the same molecule, the z-score in [4] is -0.605 (inactive).

The record behind these values is PubChem BioAssay.
